Screening results (PubChem)
ELG1 DNA repair – ELG1-dependent DNA repair inhibition; HEK293T ELG1-luciferase reporter, luminescence, 16 h; DNA damage induced by 5-fluorouridine; AID 504467; Potency, µM (titrated, usually from 46.1 µM), for the others: at the highest dose activity change, negative = inhibition, most hits filed as inhibitors; 330,000 compounds, 2.3% hits; note: potency is the fitted concentration of half-maximal effect; nearly all actives have a fitted effect of over 55% in size
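HEK293T cells expressing luciferase-tagged ELG1 (2,000/well) received 5-Fluorouridine plus compound or DMSO for 16 hr at 37 °C. Luciferase was read by ONE-Glo luminescence after 30 min at room temperature.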
DT40 TDP1 CPT – growth inhibition of DT40 Tdp1-/-;hTDP1 cells with camptothecin (screen for TDP1 inhibitors). Potency, µM (top dose mostly 46.2 µM), without a hit: at the highest dose activity change, negative = growth inhibition, usual class: inhibitors. chicken DT40 Tdp1-/-;hTDP1 cells + 20 nM CPT, ATP luminescence, 48 h. 420,000 compounds, 12% hits; note: potency is the fitted concentration of half-maximal effect; nearly all actives have a fitted effect of over 55% in size
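Cell growth measured by CellTiter-Glo luminescence after a minimum 48 h, 37 C compound exposure with 20 nM CPT in Tdp1-knockout DT40 cells stably expressing hTDP1, seeded 400/well; qHTS titration format.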
IL1B secr inh – inhibitors of inflammasome signaling (IL-1 beta secretion); THP-1 LPS/ATP IL-1B secretion, AlphaLISA, 16 h; hits give low values; activity change, % at 57.5 µM; 360,000 compounds, 4.7% hits; AID 743279; in the data active = activity change below about -50%; inconclusive = mostly about -30% to -49%
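THP-1 cells pretreated 1 hr with compounds (up to 57.5 uM final), then stimulated with LPS (250 ng/mL final) plus ATP (1.25 mM final); secreted IL-1B measured by AlphaLISA after 16 hr, decreased signal indicating inhibition.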
HT1080NT lethal – kills 2HG-producing HT-1080-NT fibrosarcoma cells | Potency, µM (series often up to 46.1 µM), inactives show at the top dose activity, negative = less viability, hits mostly cytotoxic | 360,000 compounds, 1.6% hits | HT-1080-NT fibrosarcoma viability, CellTiter-Glo ATP luminescence, 48 h;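 note: NT is the 2HG producing partner of a matched IDH1 knockdown line; potency is the fitted concentration of half-maximal effect; 0% = DMSO-treated cells and -100% = media-only wells without cells; nearly all actives have a fitted effect of over 55% in size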
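Read-out is CellTiter-Glo luminescence after 10 minutes at room temperature, following 48 hours' compound treatment of HT-1080-NT cells (750 cells/well, RPMI, 5% FBS, 37 degrees C).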
HT1080 IDH1KD tx – kills HT-1080 cells with IDH1 knockdown | HT-1080 IDH1 knockdown viability, ATP luminescence, 48 h | Potency, µM (highest dose often 46.1 µM), for the others: at the highest dose activity, negative = toxicity, most hits filed as cytotoxic | 360,000 compounds, 2% hits | AID 686971;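 note: potency is the fitted concentration of half-maximal effect; 0% = DMSO wells and -100% = cell-free medium wells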
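Knockdown cells (IDH1KD HT-1080) received compounds 2 h after plating at 750 cells/well and were kept 48 h at 37 °C in 5% FBS RPMI. A CellTiter-Glo luminescence read gave % activity for curve fitting.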
TDP1 cell noCPT – qHTS for Inhibitors of human tyrosyl-DNA phosphodiesterase 1 (TDP1): qHTS in cells in absence of CPT; Potency, µM (highest dose often 46.2 µM), inactives show at the top dose activity change, negative = growth inhibition, most hits filed as inhibitors; DT40 Tdp1-/- hTDP1 cells, no CPT, ATP luminescence, 48 h; AID 686978, 2013; 420,000 compounds, 15% hits; note: potency is the fitted concentration of half-maximal effect; nearly all actives have a fitted effect of over 55% in size
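DT40 Tdp1-/-;hTDP1 cells, no CPT (DMSO vehicle only), 400 cells/well; compounds pin-transferred; ≥48 hr, 37 °C; CellTiter-Glo 30 min RT dark, luminescence read.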
* hit, by the source's call; i = inactive; ? = inconclusive; . = not tested or not shown; [ ] = remark or other dose. Rows were chosen to be rich in hits. Some 19% of all compounds tested hit in one or more screens of this group. Unless noted, calls come from the whole dose curve; as a rule, active = well fitted curve in the direction sought with a large enough effect; inconclusive = small, poorly fitted or top-dose-only effect, or another doubt; inactive = no such curve, though single readings can be large; an effect the other way counts as inactive or inconclusive. Unless noted, % is set by controls: 0 for no effect and ±100 for the full control effect.

SMILES	ELG1 DNA repair	DT40 TDP1 CPT	IL1B secr inh	HT1080NT lethal	HT1080 IDH1KD tx	TDP1 cell noCPT
CCc1ccccc1NC(=O)c1nn(-c2ccc(C)cc2)c(=O)c2c1c1ccccc1n2C	.	-7%	.	.	.	-5%
Cc1ccc(C)n1-c1ccc(C(=O)NN)cc1	1%	7.3µM*	1	-9%	-8%	21µM*
CC(C)CC(=O)/C(=C\c1ccc(Cl)cc1Cl)n1cncn1	21µM*	2.9µM*	-104*	5.8µM*	2.9µM*	1.8µM*
OC[C@@H]1CN(Cc2cccs2)C[C@H](n2cnc3c(N4CCN(c5ccccc5)CC4)ncnc32)O1	.	23µM*	5	-16%	?	?
O=C(Nc1ccc(Cl)cc1)c1cc(S(=O)(=O)N2CCOCC2)cs1	15µM*	?	?	?	-23%	?
CCOC(=O)c1c(C)[nH]c(CCC(=O)NCc2ccc(OC)c(OC)c2)c1C	.	-9%	.	.	.	-10%
Cc1ccc(Cl)cc1N1CCN(S(=O)(=O)c2ccc3oc(=O)c4ncn(C)c4c3c2)CC1	.	-4%	.	.	.	-3%
Cc1cc(/C=C(/C#N)C(=O)O)c(C)n1-c1cccc2ccccc12	?	?	15	-11%	-16%	-59%
Cc1ccc(C(=O)NCc2ccco2)c(C)c1	?	13%	-5	16%	15%	8%
COc1ccc(Cn2c(=O)c3c(nc(NCCO)n3C)n(C)c2=O)cc1	-1%	-7%	-8	-2%	-2%	-8%
OCCC1CN(CC2CCCCC2)CCN1C1CCCC1 (stereo not given)	-25%	-16%	-2	-1%	12%	-11%
CCOC(=O)C1=C(N)OC2=C(C(=O)CCC2)C1c1ccccc1OC (stereo not given)	13%	0%	13	15%	5%	14%
O=C(CSc1oc(-c2ccccc2)nc1S(=O)(=O)c1ccc(Cl)cc1)NC1CCCCC1	.	-3%	.	.	.	-14%
O=C(CC1SC(N2CCOCC2)=NC1=O)Nc1cccc(C(F)(F)F)c1 (stereo not given)	0%	2%	-2	-2%	10%	-11%
O=C1CC(=O)OC(c2ccc([N+](=O)[O-])cc2)O1	.	3.3µM*	-55*	16µM*	4.6µM*	2.3µM*
CC(C)N1C(=O)/C(=C\c2nc3ccccc3c(=O)n2-c2ccccc2)c2ccccc21	13µM*	23µM*	-106*	?	?	16µM*
COc1ccc(CCNC(=O)c2cc(-c3ccc(C)c(C)c3)nc3ccccc23)cc1OC	.	10µM*	.	.	.	-81%
COc1cccc(-c2sc3ccc(OC)cc3c2C#CC2(O)CCCCC2)c1	-20%	?	-25	?	?	23µM*
CC1(C)CC(=O)C=C(c2ccc(-c3ccc(OC(F)(F)F)cc3)cc2)C1=O	.	16µM*	?	?	21µM*	10µM*
Cc1cc(C)c(NS(=O)(=O)c2ccc3c(c2)NC(=O)CCS3)c(C)c1	?	?	0	-1%	-6%	15µM*
COc1cc(/C=C(/C#N)c2ccc(F)cc2)ccc1Oc1ccc([N+](=O)[O-])cn1	0%	2.9µM*	-54*	1%	?	3.7µM*
COc1ccccc1N1CCN(C(=O)CN2C(=O)c3cccc4cccc(c34)C2=O)CC1	?	26µM*	?	3%	9%	?
Cc1cc(C)n2c(Nc3ccc4c(c3)OCCO4)c(CC(C)C)nc2n1	.	21µM*	49	10%	12%	12µM*
CCS(=O)(=O)c1ncc(N(Cc2ccco2)Cc2sccc2C)c(C(=O)Nc2cc(C)ccc2C)n1	.	?	.	.	.	21µM*
Cc1nc2ccc(Cc3ccc4nc(C)[nH]c4c3)cc2[nH]1	?	26µM*	9	-14%	-8%	?
SMILES	ELG1 DNA repair	DT40 TDP1 CPT	IL1B secr inh	HT1080NT lethal	HT1080 IDH1KD tx	TDP1 cell noCPT
CCC(C(=O)NC(C)(C)C)N(C(=O)Cn1nnc(-c2ccccc2F)n1)c1cccc2c1CCCC2 (stereo not given)	17%	?	-9	5%	4%	18µM*
O=S(=O)(NCc1ccccc1F)c1cccc(S(=O)(=O)N2CCOCC2)c1	4%	-7%	14	8%	3%	-20%
COC(=O)[C@@]12CCCCN1[C@H](c1ccc(-c3cccc(Cl)c3)cc1)[C@H]1C(=O)N(C)C(=O)[C@H]12	-5%	?	-7	0%	1%	23µM*
Cc1cc(NC(=O)COC(=O)c2ccc(S(=O)(=O)N3CCCc4ccccc43)cc2)no1	?	3.7µM*	38	4.1µM*	4.1µM*	3.3µM*
COc1ccc(-n2cc(-c3ccccc3)c3c(N4CCOCC4)ncnc32)cc1	?	?	-146*	?	?	18µM*
CCN(C[C@H]1N[C@@](Cc2ccccc2)(C(=O)OC)[C@H]2C(=O)N(Cc3ccccc3)C(=O)[C@@H]12)C(=O)c1ccccc1	14%	?	-26	8%	3%	?
CN(C)CC(=O)Nc1nc(-c2ccccc2)cs1	23%	-13%	-16	23%	16%	?
CCN(CC(=O)Nc1ccc(N2CCOCC2)cc1)C(=O)c1ccc(C(F)(F)F)cc1	1%	-9%	-57*	?	19%	-14%
COc1ccccc1N(C)S(=O)(=O)c1ccc(C)c(C(=O)Nc2nccs2)c1	?	-5%	-11	8%	2%	?
COc1ccc(N2CCN(C(=O)c3cc4c(=O)n(Cc5ccccc5)ccc4nc3C)CC2)cc1	?	?	34	-10%	-12%	?
CC(C)(C)Cc1c(-c2ccccc2)nc2ccc(Cl)cn12	.	23µM*	58	-1%	7%	23µM*
Cc1ccc(NCc2ccc(C)s2)cc1	21%	.	.	.	.	.
COc1cc(C(=O)Nc2ccc(C)cc2)c2ccccc2n1	22%	0.82µM*	104	?	0.52µM*	0.73µM*
COCCC1CCCCN1C(=O)c1cccc(OC2CCN(S(C)(=O)=O)CC2)c1 (stereo not given)	1%	0%	-2	6%	13%	2%
NC(=O)c1cc(S(=O)(=O)NCCCc2ccccc2)cs1	-22%	?	29	-14%	0%	?
COC(=O)c1cc(CNC(=O)c2ccc3ccccc3n2)cc(NC(=O)c2cccc(OC)c2)c1	.	-1%[9.04 µM]	.	.	.	-14%
O=C(Nc1c(-c2ccc3c(c2)OCO3)[nH][nH]c1=O)c1ccccc1	.	?	4	27%	12%	?
Cc1cc(C)nc(N/N=C/c2ccco2)n1	?	-3%	-3	-3%	16%	-17%
